According to PubChem BioAssay:
Active and inactive are the calls of the source.

How the values were obtained:
[1] = compound effects on lung adenocarcinoma cell viability – A549, calcein-AM fluorescence, 48 h, basal, profiling panel (AID 1162); settings: higher = more signal
[2] = compound effects on differentiated 3T3-L1 adipocyte viability – cell-based, 3T3-L1 adipocytes, calcein-AM fluorescence, 48 h, basal, profiling panel (AID 1163); settings: 3T3-L1 adipocytes viability, higher = more signal
[3] = compound effects on hepatocellular carcinoma cell viability – HepG2, calcein-AM fluorescence, 48 h, basal, profiling panel (AID 1164); settings: higher = more signal
[4] = compound effects on multiple myeloma cell viability – MM1S, calcein-AM fluorescence, 48 h, basal, profiling panel (AID 1165); settings: higher = more signal;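 also: viability of MM1S multiple myeloma cells under basal unstimulated conditions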
[5] = calcein-AM signal in unstimulated myeloma cells – cell-based, calcein-AM fluorescence, 48 h, PK04 Diversity Set, profiling panel (AID 1166); settings: RPMI8226 myeloma viability, higher = more signal;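 also: cells grown under basal conditions without added stimulus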
[6] = JC-1 mitochondrial signal, unstimulated HepG2 cells – cell-based, JC-1 fluorescence, 24 h, 100 nL compound, profiling panel (AID 1167); settings: HepG2 mitochondrial potential, higher = more signal
[7] = JC-1 mitochondrial signal, unstimulated adipocytes – cell-based, JC-1 fluorescence, 3T3-L1 adipocytes, 24 h, 100 nL compound, profiling panel (AID 1168); settings: JC-1 mitochondrial fluorescence, higher = more signal, called active from +8 up or from −8 down
[8] = JC-1 mitochondrial signal, unstimulated myeloma cells – cell-based, JC-1 fluorescence, RPMI8226, 24 h, 100 nL compound, profiling panel (AID 1169); settings: JC-1 mitochondrial potential fluorescence, higher = more signal
[9] = JC-1 mitochondrial signal, unstimulated MM1S myeloma – cell-based, JC-1 fluorescence, 24 h, 100 nL compound, profiling panel (AID 1170); settings: MM1S mitochondrial potential, higher = more signal
[10] = resazurin metabolic signal in A549 cells – cell-based, resazurin fluorescence, 24 h, PK04 Diversity Set, profiling panel (AID 1171); settings: A549 viability, higher = more signal, called active from +8 up or from −8 down
Also: test concentration not given here.

| Compound | z-score [1] | z-score [2] | z-score [3] | z-score [4] | z-score [5] | z-score [6] | z-score [7] | z-score [8] | z-score [9] | z-score [10] |
| --- | --- | --- | --- | --- | --- | --- | --- | --- | --- | --- |
| C=CCOC(=O)[C@H]1[C@@H]2C(=O)O[C@@H](c3ccccc3)[C@@H](c3ccccc3)N2[C@@H](c2ccc(OCCOC(=O)[C@H]3C[C@H]4C(=O)N5CCC[C@H]5C(=O)N4[C@H]3c3ccc(O)cc3)cc2)[C@]12C(=O)Nc1ccc(I)cc12 | 0.321 | 1.47 | -0.167 | -0.484 | -0.231 | -0.518 | -0.32 (inactive) | -0.00574 | -0.286 | -1.16 (inactive) |
| COc1ccc([Si](C)(C)[C@H]2[C@H](CC(=O)N3CCC[C@H]3CO)O[C@@]3(C(=O)N(Cc4cccc(N5C(=O)c6cccc7cccc5c67)c4)c4ccccc43)[C@@H]2C)cc1 | -0.577 | 0.453 | -0.507 | -1.99 | -3.99 | 1.12 | -0.69 (inactive) | -1.12 | -0.388 | -0.892 (inactive) |
| CC(C)(C)C(=O)N[C@@H](c1ccc(Cl)cc1)[C@]1(C)C[C@H]1C1CCCCC1 | -1.07 | 0.459 | -0.492 | -1.22 | -1.43 | 4.37 | -0.594 (inactive) | -0.533 | 0.162 | -0.466 (inactive) |
| COc1ccc([C@H]2OC[C@@H]3CC4(CC=CC4)C(=O)N32)cc1 | 0.262 | -0.238 | -0.0409 | -0.58 | 0.055 | -0.301 | 0.197 (inactive) | -0.54 | 0.17 | -0.312 (inactive) |
| O=C(O)[C@@]1(CCS(=O)(=O)c2ccccc2)COC(c2ccc(OCCCO)cc2)=N1 | 0.518 | -0.664 | -0.0551 | -1.69 | -0.658 | -1.13 | 0.148 (inactive) | 0.943 | -0.436 | 0.221 (inactive) |
| COC(=O)[C@@]1(Cc2ccc(OC)cc2)[C@H]2c3cc(C(=O)N(C)C)n(Cc4cccc5ccccc45)c3C[C@H]2CN1C(=O)c1ccccc1 | -1.62 | 1.26 | -0.0664 | -0.623 | -2.08 | 3.37 | -0.669 (inactive) | -0.127 | -1.41 | -1.92 (inactive) |
| C=C/C=C/[C@H]1C(=C)CN([C@@H](Cc2ccccc2)C(=O)OC)[C@@H]1[C@H](O)Cc1ccccc1 | -0.0859 | -0.178 | -0.0232 | -2.2 | -1.52 | -1.06 | -0.882 (inactive) | -0.317 | 0.165 | -0.138 (inactive) |
| COC(=O)C=C(CC(O)c1cccc(Cl)c1)OC (stereo not given) | 0.409 | 0.0036 | 1.01 | 0.892 | -0.221 | 0.456 | 0.705 (inactive) | -0.738 | -1.36 | -0.34 (inactive) |
| CCCC=C(CCC)[C@@H](NS(=O)(=O)c1cccs1)c1ccc(C(=O)OC)cc1 | -3.9 | 0.532 | -5.36 | -3.33 | -4.74 | -4.43 | 1.24 (inactive) | -0.819 | -2.8 | 4.56 (inactive) |
| CCCC[C@H]1OB(O)C[C@H]2C1=C(COc1ccccc1)C[C@H]1C(=O)N(C)C(=O)[C@H]12 | 0.498 | 0.0271 | 0.258 | -1.46 | -0.185 | -1.29 | 0.468 (inactive) | 0.304 | 0.35 | -0.166 (inactive) |
| CC(C)C(CO)N1C(=O)[C@@H]2[C@H]3C(=O)OCC=C[C@H]3OC23C=CCN(C(C)C)C(=O)[C@@H]13 (stereo not given in full) | -0.368 | 0.877 | -0.185 | -0.181 | 0.642 | -0.304 | 0.148 (inactive) | -0.0287 | -0.0116 | 0.711 (inactive) |
| CCCCCC1=C2CNC(CCC)(C(=O)OC)C=C2C(C)C1=O (stereo not given) | -1.22 | -0.388 | 0.62 | 0.0829 | -0.282 | -0.24 | -0.283 (inactive) | -0.18 | -1.13 | -0.606 (inactive) |
| CCOC(=O)C1=CCC(c2ccccc2)N(S(=O)(=O)CC[Si](C)(C)C)C1 (stereo not given) | -0.557 | -0.047 | 0.413 | -1.76 | 0.582 | 4.48 | -0.0119 (inactive) | -0.119 | -1.66 | 0.866 (inactive) |
| CCOC(=O)C[C@H]1[C@H](OC(=O)c2cc3ccccc3oc2=O)[C@@H](NC(=O)Cc2ccc(OC)cc2)c2cc(OCCCO)ccc2N1C(=O)c1ccccc1 | -0.172 | 2.17 | -0.56 | -0.0168 | -0.606 | -0.412 | -0.111 (inactive) | -0.135 | -0.244 | -0.714 (inactive) |
| COc1cc(OC)c(C(O)C2C=CC3C(=O)NC(=O)C3N2Nc2ccc(Cl)cc2Cl)cc1Br (stereo not given) | -1.52 | 0.0779 | -2.49 | -3.42 | -3.97 | -2.87 | -0.82 (inactive) | -1.09 | -1.27 | -2.56 (inactive) |
| COc1ccc([Si](C)(C)[C@H]2[C@H](CCO)O[C@@]3(C(=O)N(C)c4c(Br)cc(C)cc43)[C@@H]2C)cc1 | -4.21 | -1.8 | -4.77 | -2.69 | -4.31 | -2.21 | 0.343 (inactive) | -1.05 | -2.29 | -6.97 (inactive) |
| COC(=O)[C@@]1(Cc2ccc(OC)cc2)[C@H]2c3cc(C(=O)N4CCCC4)n(Cc4ccccc4)c3C[C@H]2CN1C(=O)c1ccccc1 | -0.549 | 0.39 | -0.331 | -1.63 | -2.12 | 2.44 | -1.07 (inactive) | -0.933 | -1.3 | -2.5 (inactive) |
| NC(=O)[C@@H]1[C@H]2C(=O)O[C@H](c3ccccc3)[C@H](c3ccccc3)N2[C@H](c2ccc(O)cc2)[C@@]12C(=O)Nc1ccc(C#CC3(O)CCCCCC3)cc12 | 0.735 | -0.0487 | 0.338 | -1.44 | -0.482 | -0.717 | -0.928 (inactive) | -0.566 | -0.0259 | 0.399 (inactive) |
| COCCCNC(=O)C1N=C(c2ccc(OCCCO)cc2)N(c2ccccc2)O1 (stereo not given) | -0.201 | 0.829 | -0.393 | 0.399 | 0.336 | -0.205 | -0.183 (inactive) | -0.492 | -0.213 | 0.938 (inactive) |
| C#CCN(CC1=CCCCC1)[C@H](c1ccccc1Br)[C@@H](O)Cc1ccccc1 | -0.101 | 0.109 | 0.455 | -2.26 | -4 | -1.05 | -0.352 (inactive) | -1.08 | -0.635 | 1.2 (inactive) |
| COC(=O)[C@@]1(Cc2ccc(F)cc2)[C@H]2c3cc(C(=O)N(C)C)n(Cc4ccc(S(C)(=O)=O)cc4)c3C[C@H]2CN1C(=O)c1ccccc1 | -0.379 | -0.631 | 0.137 | 0.373 | -0.198 | 3.32 | -0.224 (inactive) | 0.059 | 0.125 | -0.46 (inactive) |
| COc1ccc(COC2OC[C@]3(C)[C@H]4C5=C(CN3C(=O)OC(C)(C)C)[C@H](C)C(CO)C(CO)C5CC[C@@H]24)cc1 (stereo not given in full) | -0.963 | 0.627 | -0.0917 | 0.0355 | -1.17 | 1.24 | -0.685 (inactive) | 0.429 | 0.0993 | -1.34 (inactive) |
| C=C(CCCC)/C(=C/C[C@@H](OC(C)=O)c1ccccc1OCCO)c1cnc2ccccc2c1 | -0.865 | 1.79 | -0.749 | -2.72 | -3.31 | 0.749 | -1.17 (inactive) | -0.691 | 0.61 | -1.21 (inactive) |
| [N-]=[N+]=NCc1ccccc1[C@@H]1OC(c2ccc(OCCCO)cc2)=N[C@]1(CCS(=O)(=O)c1ccccc1)C(=O)NCc1ccccc1 | -0.137 | 1.09 | 0.0616 | -0.158 | -1.04 | -0.0428 | 0.0135 (inactive) | -0.143 | -0.979 | 0.201 (inactive) |
| C=CCOC(=O)[C@H]1[C@@H]2C(=O)O[C@@H](c3ccccc3)[C@@H](c3ccccc3)N2[C@@H](c2ccc(OCCOC(=O)[C@H]3C[C@H]4C(=O)N[C@@H](CC(C)C)C(=O)N4[C@H]3c3ccc(O)cc3)cc2)[C@]12C(=O)Nc1ccc(I)cc12 | 0.709 | -0.212 | 1.8 | -2.02 | 0.0851 | -0.626 | -0.804 (inactive) | -0.418 | -0.859 | 0.0559 (inactive) |
| COCCOC(=O)N1C(=O)[C@@]2(c3cc(C#CCCO)ccc31)[C@H](c1ccc(OCCO)cc1)N1[C@H](c3ccccc3)[C@H](c3ccccc3)OC(=O)[C@H]1[C@@H]2C(=O)N1CCN(c2ncccn2)CC1 | 0.559 | 0.344 | 0.479 | -1.32 | -0.713 | 0.503 | -0.138 (inactive) | -0.41 | -1.19 | 0.253 (inactive) |
| CC1CC/C=C\[C@H]2OC34C=CCN(C(C)(C)C)C(=O)[C@H]3N(CCCCCCO)C(=O)[C@@H]4C2C(=O)O1 (stereo not given in full) | 0.406 | 0.305 | 1.08 | 0.742 | 0.298 | 0.436 | 1.11 (inactive) | 0.563 | -0.166 | -0.43 (inactive) |
| CCOC1=C2C(CN(S(=O)(=O)c3ccc(C)cc3)C2c2ccc(C)cc2)C2C(=O)N(c3ccccc3)C(=O)C2C1 (stereo not given) | -0.592 | -0.843 | 0.58 | 0.729 | 0.285 | 0.247 | 1.2 (inactive) | 1.1 | -1.37 | -0.376 (inactive) |
| C=CCNC(=O)[C@H]1[C@@H]2C(=O)O[C@@H](c3ccccc3)[C@@H](c3ccccc3)N2[C@@H](c2ccc(OCCO)cc2)[C@]12C(=O)Nc1ccc(C#CC3=CCCCC3)cc12 | -1.03 | 1.66 | -1.17 | -1.99 | -3.64 | -1.43 | 2.5 (inactive) | -1.13 | -1.32 | -0.829 (inactive) |
